The source of these data is PubChem BioAssay (NCI).

Among the test systems are HCT-15 colon; HT29 colon; SNB-75 CNS; SNB-19 CNS; U251 CNS; SK-MEL-5 melanoma; UACC-62 melanoma; LOX IMVI melanoma; SK-MEL-28 melanoma; SK-MEL-2 melanoma; EKVX NSCLC; SN12C renal; UO-31 renal; TK-10 renal; ACHN renal; CAKI-1 renal; A498 renal; CCRF-CEM leukemia; MOLT-4 leukemia.
What all share (experiment): NCI-60 one-dose screen, 48 h (100 = growth as untreated, 0 = no growth, -100 = all killed)
Holding throughout (conditions): 10 µM unless noted

About 83,000 compounds went through this panel and 20% of them were active in at least one assay; those are over-represented in the sample as a whole.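 Step 1: grow cells in 96-well plates. Step 2: add test compound at a single concentration. Step 3: incubate 48 h. Step 4: record percent growth.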 A number with no mark means an inactive call. Calls of active or inactive are those of the source. The calls were made as follows: active = growth percent below 10; inactive = the rest.

As for `O=C1c2cccnc2C(=O)c2c1c(C(=O)NCCn1ccnc1)c1ccccn21`, the growth in the assay on HCT-15 colon was 30.3%; in the assay on HT29 colon, 7.18% (active); with SNB-75 CNS it was 37.3%; with SNB-19 CNS, 30.8%; in the assay on U251 CNS, 13%; with SK-MEL-5 melanoma, -97% (active). The growth is -24.5% (active) in the assay with UACC-62 melanoma; 6.67% (active) in the assay on LOX IMVI melanoma; 68.4% in the assay on SK-MEL-28 melanoma; 26.6% with SK-MEL-2 melanoma; 56.9% with EKVX NSCLC; 4.77% (active) in the assay on SN12C renal. In addition, the growth with UO-31 renal was 61.3%; in the assay on TK-10 renal it was 116%; with ACHN renal it was 31.5%; in the assay with CAKI-1 renal it was 86.9%; in the assay on A498 renal it was 57.3%; with CCRF-CEM leukemia, 11.8%. The growth with MOLT-4 leukemia is 1.95% (active).

Turning to `Brc1ccc2[nH]cc(-c3nonc3-c3c[nH]c4ccccc34)c2c1`, the growth is 19.5% in the assay with HCT-15 colon; 11.2% with HT29 colon; 46.5% with SNB-75 CNS; 63.8% with SNB-19 CNS; 43.3% in the assay with U251 CNS; 59.7% in the assay with SK-MEL-5 melanoma. Besides, the growth with UACC-62 melanoma was 39.2%; with LOX IMVI melanoma, 2.2% (active); with SK-MEL-28 melanoma it was 77.6%; in the assay on SK-MEL-2 melanoma, 54%; in the assay on EKVX NSCLC, 28.4%; with SN12C renal it was 57.1%. Further, the growth in the assay with UO-31 renal is 30.4%; in the assay on TK-10 renal, 41.7%; in the assay with ACHN renal, 34.2%; in the assay with CAKI-1 renal, 25.3%; with A498 renal, 43%; in the assay on CCRF-CEM leukemia, 38.8%. Moreover, the growth in the assay on MOLT-4 leukemia was 27%.

`O=C(Nn1c2c(sc1=NCc1ccccc1)C(=O)c1ccccc1C2=O)c1cc2ccc1CCc1ccc(cc1)CC2`: the growth with HCT-15 colon was 55.3%; in the assay on HT29 colon, 99.6%; in the assay with SNB-75 CNS, 33.9%; with SNB-19 CNS, 74.1%; with U251 CNS, 70.7%; in the assay with SK-MEL-5 melanoma, 51.3%. The growth was 66.4% with UACC-62 melanoma; 35.7% in the assay with LOX IMVI melanoma; 91.4% in the assay on SK-MEL-28 melanoma; 77.3% in the assay with SK-MEL-2 melanoma; 88.4% in the assay on EKVX NSCLC; 61.8% in the assay with SN12C renal. In addition, the growth in the assay with UO-31 renal was 38.2%; in the assay with TK-10 renal, 124%; in the assay with ACHN renal it was 42%; with CAKI-1 renal, 43.4%; with A498 renal, 86.7%; in the assay with CCRF-CEM leukemia, 40.8%. Moreover, the growth in the assay with MOLT-4 leukemia is 21%.

Consider `C/C(=N\NC(=O)c1ccccc1O)c1cccc(/C(C)=N/NC(=O)c2ccccc2O)n1`, for which the growth in the assay with HCT-15 colon was 42.4%; in the assay with HT29 colon, 41.2%; in the assay with SNB-75 CNS, 74.9%; in the assay on SNB-19 CNS, 20%; with U251 CNS, 20%; in the assay on SK-MEL-5 melanoma, 38%. Besides, the growth with UACC-62 melanoma is 52%; with LOX IMVI melanoma, 35.8%; in the assay with SK-MEL-28 melanoma, 52.2%; in the assay on SK-MEL-2 melanoma, 95.2%; in the assay on EKVX NSCLC, 30%; with SN12C renal it was 55%. For the same compound, the growth in the assay on UO-31 renal was 38.6%; in the assay on TK-10 renal it was 41%; with ACHN renal, 39.7%; in the assay on CAKI-1 renal it was 14.5%; with A498 renal, 71.9%; in the assay with CCRF-CEM leukemia, 21.8%. The growth in the assay with MOLT-4 leukemia is 24.5%.

As to `CN1CCN(Cc2ccc(NC(=O)c3cncc(C#Cc4cnc(N)c5ccccc45)c3)cc2C(F)(F)F)CC1`, the growth is -82.8% (active) in the assay on HCT-15 colon; -14.5% (active) with HT29 colon; -73% (active) with SNB-75 CNS; -78.5% (active) with SNB-19 CNS; -98.5% (active) with U251 CNS; -98.1% (active) in the assay with SK-MEL-5 melanoma. Further, the growth was -91.4% (active) in the assay on UACC-62 melanoma; -92.1% (active) in the assay on LOX IMVI melanoma; -92.9% (active) with SK-MEL-28 melanoma; -81.6% (active) with SK-MEL-2 melanoma; -96.3% (active) with EKVX NSCLC; -90.7% (active) in the assay with SN12C renal. Further, the growth was -89.7% (active) in the assay on UO-31 renal; -90% (active) with TK-10 renal; -100% (active) in the assay with ACHN renal; -92.1% (active) in the assay with CAKI-1 renal; -87% (active) in the assay on A498 renal; -6.38% (active) in the assay on CCRF-CEM leukemia. Besides, the growth with MOLT-4 leukemia was 2.94% (active).

As for `O=C1/C(=C/c2ccccc2Br)COc2ccc(O)c(O)c21`, the growth is -1.56% (active) in the assay with HCT-15 colon; 47.6% with HT29 colon; 23.2% in the assay on SNB-75 CNS; 27% with SNB-19 CNS; 4.99% (active) in the assay with U251 CNS; 46.9% in the assay with SK-MEL-5 melanoma. In addition, the growth is 6.99% (active) with UACC-62 melanoma; -76% (active) in the assay with LOX IMVI melanoma; 42.3% with SK-MEL-28 melanoma; 48.8% in the assay on SK-MEL-2 melanoma; 61.7% with EKVX NSCLC; -67.6% (active) in the assay with SN12C renal. In addition, the growth was -92.1% (active) in the assay on UO-31 renal; 29.5% in the assay with TK-10 renal; -44.9% (active) in the assay with ACHN renal; 22.2% with CAKI-1 renal; 116% in the assay on A498 renal; 1.62% (active) in the assay with CCRF-CEM leukemia. Further, the growth in the assay on MOLT-4 leukemia was 2.79% (active).

Regarding `CCNc1cc(-c2cccc(OC(F)(F)F)c2)nc2ccc(N3CCCC3)cc12`, the growth with HCT-15 colon was 4.85% (active); in the assay with HT29 colon, 4.79% (active); in the assay with SNB-75 CNS, 82.3%; with SNB-19 CNS it was 27%; with U251 CNS, -68.3% (active); in the assay on SK-MEL-5 melanoma, -64.3% (active). Further, the growth in the assay on UACC-62 melanoma is 50.7%; in the assay with LOX IMVI melanoma, 11.3%; in the assay on SK-MEL-28 melanoma, 30.6%; in the assay on SK-MEL-2 melanoma, 6.05% (active); in the assay with EKVX NSCLC it was 17.1%; in the assay with SN12C renal, 9.26% (active). Also, the growth in the assay with UO-31 renal was 5.13% (active); with TK-10 renal it was 35.5%; in the assay with ACHN renal, -12.7% (active); with CAKI-1 renal, 30.6%; with A498 renal it was 58.9%; in the assay with CCRF-CEM leukemia, 13.4%. In the assay with MOLT-4 leukemia, the growth was 2.48% (active).

As for `CCOC(=O)C#Cc1c(C(=O)OCC)nnn1[C@@H]1O[C@H](CO)[C@H]2OC3(CCCCC3)O[C@H]21`, the growth in the assay on HCT-15 colon was -38.8% (active); in the assay with HT29 colon it was 7.93% (active); in the assay with SNB-75 CNS, 73.1%; in the assay on SNB-19 CNS, 96%; in the assay on U251 CNS, 104%; in the assay on SK-MEL-5 melanoma it was 96.2%. Besides, the growth in the assay on UACC-62 melanoma is 91.6%; in the assay on LOX IMVI melanoma it was 20.1%; in the assay with SK-MEL-28 melanoma, 101%; in the assay with SK-MEL-2 melanoma, 106%; in the assay with EKVX NSCLC, 105%; in the assay on SN12C renal it was 75.6%. Besides, the growth with UO-31 renal is 5.58% (active); in the assay on TK-10 renal, -3.79% (active); with ACHN renal, -53% (active); in the assay with CAKI-1 renal it was -99.7% (active); in the assay on A498 renal, 110%; in the assay on CCRF-CEM leukemia, 6.89% (active). For the same compound, in the assay with MOLT-4 leukemia, the growth is 22.3%.
